Assay results: PubChem BioAssay (NCI)
The panel holds about 79,000 compounds, 15% with a hit somewhere; the sample as a whole holds those more often. A number with no mark means an inactive call. No stated cut-off is given here; in the data, active means growth inhibition above about 70%; inactive means the rest.

assay: NCI Yeast Anticancer Drug Screen. Data for the mlh1 rad18 strain (AID 175); conditions: S. cerevisiae mlh1 rad18 strain growth inhibition; at 50.0 µM; active compounds read high
Outline: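 Test agents were incubated with a yeast strain of defined genotype (DNA damage repair defect). Inhibition of growth was derived by comparison with vehicle-exposed cultures.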

Which growth inhibition does the source give for O=CN(c1ccccc1)c1ccccc1 here?
The growth inhibition was -23.6%.

For COC1(OC)CC2C(=O)N(Cc3ccccc3)C1C(S(=O)(=O)c1ccccc1)C2S(=O)(=O)c1ccccc1 (stereo not given), which growth inhibition is on record?
Its growth inhibition is 64.8%.

Which growth inhibition does the source give for COC(=O)c1c2c(cc3c1CC1(Cc4cc5c(cc4C1=O)CCC5)C3)CCC2 (stereo not given) here?
Its growth inhibition is 3.3%.

With COc1ccc(CCNC(=O)Cc2ccc(Cl)cc2)cc1OC as the compound, how does the growth inhibition read?
The growth inhibition was 0.2%.

For Cc1c(Cl)c(C)c(Cc2c(C)c(Cl)c(C)c(Cl)c2O)c(O)c1Cl, which growth inhibition is on record?
Its growth inhibition is -5.9%.

Which growth inhibition does the source give for CC1OC(OC2C(CO)OC(O[C@H]3CC[C@@]4(C)C(=CC[C@H]5[C@@H]6C[C@@H]7O[C@]8(CC[C@@H](C)CN8)[C@@H](C)[C@@H]7[C@@]6(C)CC[C@@H]54)C3)C(O)C2O)C(O)C(O)C1O (stereo not given in full) here?
The growth inhibition was 1.7%.

For CC1=CC(NCCC(=O)O)NC(=O)N1 (stereo not given), which growth inhibition is on record?
The growth inhibition was -1.85%.

For COc1cccc(C2CC(C)(N3CCCC3)Oc3cc4c(cc32)OCO4)c1O (stereo not given), which growth inhibition is on record?
Its growth inhibition is -10.2%.

For CC(C)[C@H]1CC[C@@](C)(C(=O)O)C1, which growth inhibition is on record?
The growth inhibition was 16.4%.

With CC[N+](C)(CC)CC(O)C[N+]1(C)CC2CCCCC2C1 (stereo not given) as the compound, how does the growth inhibition read?
Its growth inhibition is 4.1%.

With Nc1nc(N)nc(SCC(=O)O)n1 as the compound, how does the growth inhibition read?
Its growth inhibition is 14.9%.

With COc1nc(NC2OC(CO)C(O)C(O)C2O)c(C(C)=O)c(=O)n1C (stereo not given) as the compound, how does the growth inhibition read?
The growth inhibition was 12.5%.

With CC(=O)OC1CC2CCC1(c1ccccc1)C2 (stereo not given) as the compound, how does the growth inhibition read?
Its growth inhibition is 3.15%.

Which growth inhibition does the source give for Nc1c(Cl)cc2c(c1Br)C(=O)c1ccccc1C2=O here?
Its growth inhibition is 19.5%.

For Cc1ccc(OC(=O)c2cc([N+](=O)[O-])cc([N+](=O)[O-])c2)cc1, which growth inhibition is on record?
Its growth inhibition is -0.7%.
